Tested on: Vero E6 infected with SARS-CoV-2
Assay: inhibition of SARS-CoV-2 cytopathic effect; higher = more antiviral protection, active = above 15
Conditions: 48 h

Measured: inhibition of SARS-CoV-2 cytopathic effect

COc1ccc(S(=O)(=O)N2CCC[C@H]2C(=O)Nc2cc(C)cc(C)c2)cc1
inactive: 1 nM -4.61% | 8.33 nM -4.21% | 100 nM -5.02% | 833.33 nM -4.87% | 10000 nM 1.64%

COc1ccc(-c2cc(=O)c3c(OC)c(OC)c(OC)c(OC)c3o2)cc1 [tangeritin]
inactive: 1 nM 2.13% | 8.33 nM 0.56% | 100 nM -0.23% | 833.33 nM 0.3% | 10000 nM -0.52%

CC(O)Cn1cnc2c1c(=O)n(C)c(=O)n2C (stereo not given) [Proxyphylline]
inactive: 1 nM -1.14% | 8.33 nM -0.86% | 100 nM -0.81% | 833.33 nM -0.51% | 10000 nM 0.19%

COc1cc(-c2ncn(/C=C\C(=O)OC(C)C)n2)cc(C(F)(F)F)c1
inactive: 1 nM -1.83% | 8.33 nM -2.94% | 100 nM -8.02% | 833.33 nM -12.1% | 10000 nM -11.7%

CCCCC/C=C\C/C=C\C/C=C\CCCCC(=O)O [gamma-linolenic-acid]
inactive: 1 nM -0.6% | 8.33 nM -2.39% | 100 nM -2.33% | 833.33 nM -1.24% | 10000 nM -1.03%

Nc1ccc(S(=O)(=O)Nc2nccs2)cc1 [sulfathiazole]
inactive: 1 nM 1.78% | 8.33 nM 2.25% | 100 nM 0.28% | 833.33 nM 1.1% | 10000 nM -0.08%

O=[N+]([O-])c1cccc2cn[nH]c12 [7-nitroindazole]
inactive: 1 nM -1.89% | 8.33 nM 1.76% | 100 nM 3.57% | 833.33 nM 4.56% | 10000 nM -1.2%
